# Out of some 310,000 compounds screened, about 14,000 (4.5%) showed an effect of 50% or more. Effects have a minus sign here. Only a selection was taken, and strong results are over-represented in it overall.
# Molecular target: human ether-à-go-go-related gene (hERG) potassium channel (human, UniProt Q12809)
# Assay: primary screen, population patch clamp on CHO cells stably expressing hERG; higher = less effect of the substance
# 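Further: peak tail current of the secondary pulse compared with the same well before compound.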
# Sequence of human ether-à-go-go-related gene (hERG) potassium channel (Q12809 whole entry, looked up): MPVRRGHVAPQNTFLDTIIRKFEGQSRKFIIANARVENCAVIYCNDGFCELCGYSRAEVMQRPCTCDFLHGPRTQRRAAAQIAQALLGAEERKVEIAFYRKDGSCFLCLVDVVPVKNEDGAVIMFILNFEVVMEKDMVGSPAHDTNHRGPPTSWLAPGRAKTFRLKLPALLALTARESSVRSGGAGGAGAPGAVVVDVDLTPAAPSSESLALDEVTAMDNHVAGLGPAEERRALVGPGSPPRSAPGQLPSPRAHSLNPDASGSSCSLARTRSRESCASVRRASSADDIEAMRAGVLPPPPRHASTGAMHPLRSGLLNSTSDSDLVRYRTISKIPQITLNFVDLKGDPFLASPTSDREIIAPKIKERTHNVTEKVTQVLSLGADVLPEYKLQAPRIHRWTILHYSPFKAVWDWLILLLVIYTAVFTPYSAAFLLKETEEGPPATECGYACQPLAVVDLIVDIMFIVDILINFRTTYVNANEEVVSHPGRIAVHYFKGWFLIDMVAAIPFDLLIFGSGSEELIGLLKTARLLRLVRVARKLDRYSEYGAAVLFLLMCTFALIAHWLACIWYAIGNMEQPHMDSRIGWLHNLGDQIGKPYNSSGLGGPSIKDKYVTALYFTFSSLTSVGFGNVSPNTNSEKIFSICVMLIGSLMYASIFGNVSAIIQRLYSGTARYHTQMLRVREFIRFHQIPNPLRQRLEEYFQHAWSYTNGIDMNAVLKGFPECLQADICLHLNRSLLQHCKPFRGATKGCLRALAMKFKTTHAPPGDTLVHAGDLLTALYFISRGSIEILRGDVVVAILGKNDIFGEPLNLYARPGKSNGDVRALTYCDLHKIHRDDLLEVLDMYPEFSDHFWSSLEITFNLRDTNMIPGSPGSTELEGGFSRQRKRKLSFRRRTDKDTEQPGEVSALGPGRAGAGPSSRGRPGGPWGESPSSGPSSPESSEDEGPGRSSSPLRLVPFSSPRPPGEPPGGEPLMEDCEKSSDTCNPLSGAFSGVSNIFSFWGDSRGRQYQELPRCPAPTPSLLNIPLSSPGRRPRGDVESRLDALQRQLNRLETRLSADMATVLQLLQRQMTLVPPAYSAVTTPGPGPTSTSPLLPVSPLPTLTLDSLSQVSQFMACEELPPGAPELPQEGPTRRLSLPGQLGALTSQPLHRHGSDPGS
row,Structure (SMILES),"hERG current change (%, negative = inhibition) at 10uM"
1,COc1cc(C(=O)OCC(=O)NC(C)CCc2ccccc2)cc(OC)c1OC (stereo not shown),9.14%
2,CC(O)CNc1nc2ccccc2n1CC(=O)N1CCN(Cc2ccccc2)CC1 (stereo not shown),-22.6%
3,CC(=O)c1ccc(NS(=O)(=O)c2c(C)cc(C)cc2C)cc1,17.9%
4,CN1CCN(C(=O)/C(=C\c2cccs2)NC(=O)c2ccco2)CC1,-67.4%
5,O=c1oc(-c2ccc([N+](=O)[O-])cc2)nc2ccccc12,18.2%
6,CCN(Cc1ccccc1)C(=O)C(C)OC(=O)c1cc(S(=O)(=O)Nc2c(C)n(C)n(-c3ccccc3)c2=O)ccc1C (stereo not shown),-19.3%
7,CCSc1ccc2cc(OC)ccc2[n+]1CC.[I-],10.8%
8,CCCCCc1cc(=O)oc2c(C(CCN(CC)CC)c3ccc(N(C)C)cc3)c(OC)cc(OC)c12 (stereo not shown),-33.6%
9,COc1ccccc1C(=O)Nc1ccccc1N1CCCCC1,-22.4%
10,Nc1c(-c2cccc(Cl)c2)cnn1-c1cccc([N+](=O)[O-])c1,-41.4%
11,COc1cc2c(cc1OC)C(c1ccccc1)CC2=O (stereo not shown),7.03%
12,Cc1ccc(/C=N/Nc2cc(C)nc(N3CCOCC3)n2)cc1,17.5%
13,COCCNC(=O)c1ccc2c(Cl)c3c(nc2c1)CCC3,-30.2%
14,O=C(Nc1ccc(Cl)cc1)N1CCOCC1,13.8%
15,COc1cc(/C=C/c2ccc(O)cc2)cc(OC)c1,-2.2%
16,COc1cccc(-n2nnc3c(=O)n(CC(=O)OCc4ccccc4)cnc32)c1,9.39%
17,O=C(NC1CCCCCC1)c1c(O)c2ccccc2[nH]c1=O,8.34%
18,CCOC(=O)c1c(CN2CCOCC2)n(C)c2cc(Br)c(O)c(CN(C)C)c12,-27.4%
19,C=CC1CN(C(=O)OCC(Cl)(Cl)Cl)C2CC3c4ccc(OC)cc4NC3C3CC1C2CO3 (stereo not shown),-7.61%
20,CCOC(=O)C1CCCN(Cc2nc(N)nc(Nc3ccc(C)cc3)n2)C1 (stereo not shown),-69.5%
21,CN(C)C1=NC[C@H](Cc2ccccc2)N1CCC1CCCC1,-43.5%
22,O=C1CC(c2ccco2)CC(O)=C1C=NCCN1CCN(C(=S)Nc2ccccc2)CC1 (stereo not shown),-54.1%
23,O=C(c1ccc(F)cc1)N1CCN(c2ccc([N+](=O)[O-])c(N3CCOCC3)c2)CC1,-58.3%
24,c1ccc(CCN2CCC(N3CCN(c4ccccc4)CC3)CC2)cc1,-66.4%
25,Cc1ccc(S(=O)(=O)/C(C#N)=C/c2c(N3CCN(C)CC3)nc3c(C)cccn3c2=O)cc1,-67.5%
26,Cc1noc(NS(=O)(=O)c2ccc(N/C=C/C(=O)c3ccncc3)cc2)c1C,-13%

row,Structure (SMILES),"hERG current change (%, negative = inhibition) at 10uM"
1,Clc1ccc(CNC2CCN(Cc3ccccc3)CC2)cc1,-72.7%
2,Cn1c(=O)c2sccc2n2c(CCCC(=O)N3CCN(c4ccccn4)CC3)nnc12,-11.1%
3,CCN(CC(=O)NCCc1ccc(S(N)(=O)=O)cc1)Cc1nc2cc(OC)c(OC)cc2c(=O)[nH]1,0.804%
4,COc1cc2cc(C(=O)N3CCN(c4ccccc4OC)CC3)[nH]c2cc1OC,24.5%
5,C[C@]12CC[C@@H]3c4ccc(O)cc4[C@@H](O)C[C@H]3[C@@H]1CC[C@@H]2O,10.4%
6,CCN1CCN(S(=O)(=O)c2ccc(Oc3ccccc3OC)cc2)CC1,-15%
7,CC(Oc1ccccc1F)c1nnc(SCC(=O)NCc2ccc3c(c2)OCO3)o1 (stereo not shown),-32.1%
8,Cl.Clc1ccc(CN2C3=NCCN3c3ccccc32)cc1Cl,-75.9%
9,CCOc1ccc(S(=O)(=O)N2CCCCC2)cc1NC(=O)c1c(CC)noc1C,11.8%
10,CC(CCc1ccccc1)NC(=O)c1ccc(-n2cncn2)c([N+](=O)[O-])c1 (stereo not shown),-70.9%
11,O=C(CSc1ccccc1)N[C@@H](Cc1ccccc1)C(=O)O,13.7%
12,O=C(C1=C[C@@H](c2ccc(C(F)(F)F)cc2)C[C@@H](OCCCCO)O1)N1CCCCCCC1,-51.3%
13,CC12CCC(=O)N1C(C(=O)Nc1ccc(S(=O)(=O)N3CCCCC3)cc1)CS2 (stereo not shown),-5.09%
14,Cc1nc(Nc2ccc(S(N)(=O)=O)cc2)sc1-c1ccccc1,12.9%
15,CCOc1ccc2c(c1)-c1c(ssc1=S)C(C)(C)N2C,-3.7%
16,COc1ccccc1C(=O)N1CCN(CCNC(=O)C(=O)Nc2ccc(Br)c(C)c2)CC1,-48.8%
17,O=C(Nc1nccs1)c1ccc(Br)cc1,12.1%
18,C=CCc1ccccc1OCC(O)CN1CCN(C(=O)OCC)CC1.Cl (stereo not shown),-11.3%
19,CCN1C(=NCCOC)N[C@@H](c2cccc(F)c2)C(C(=O)OC)=C1C,-14.3%
20,Fc1cccc(Cc2noc(CN3CCCN(C4Cc5ccccc5C4)CC3)n2)c1,-86.5%
21,Cc1nc([N+](=O)[O-])cn1CC(=O)c1ccc(F)cc1,10.5%
22,CCOC(=O)C1CCN(S(=O)(=O)c2cccc(-c3cn4cc(C)ccc4n3)c2)CC1,-3.7%
23,CC(C(=O)Nc1nccs1)N1C(=O)c2ccccc2S1(=O)=O (stereo not shown),11.5%
24,COc1ccccc1N1C(=O)CC(N2CCN(c3ccc(F)cc3)CC2)C1=O (stereo not shown),-1.99%
25,CCOc1cccc2cc(C(=O)NCc3cccnc3)c(=O)oc12,-1.94%
26,COc1ccc(CN(C)CC(=O)Nc2ccc(SC(F)F)cc2)cc1OC,-76.2%
